High-throughput results deposited in PubChem BioAssay by Broad Institute.
NOMO-1 viab: STK33 inhibitor candidate reducing NOMO-1 cell viability; NOMO-1 AML viability, CellTiter-Glo luminescence, 72 h; inhibition, % (no concentration beside the values); hit rate 7.5% among 37,000; AID 2330; in the data active means inhibition above about 80%
PD-1 reverse act: activators reversing PD-1 mediated T-cell inhibition | 29,000 tested, under 10 active | activation, % (test concentration not listed) | AID 2316 | primary human CD4 T cells, PD-L1 beads, CellTiter-Glo 96 h; call rule not given here
STK33 kin inh: human STK33 kinase inhibition. Q9BYT3. ADP-Glo luminescence, MBP substrate. inhibition, % at 12.5 µM. hit rate 0.44% among 27,000; in the data active means inhibition above about 20%
Target sequence (Q9BYT3 whole entry, looked up): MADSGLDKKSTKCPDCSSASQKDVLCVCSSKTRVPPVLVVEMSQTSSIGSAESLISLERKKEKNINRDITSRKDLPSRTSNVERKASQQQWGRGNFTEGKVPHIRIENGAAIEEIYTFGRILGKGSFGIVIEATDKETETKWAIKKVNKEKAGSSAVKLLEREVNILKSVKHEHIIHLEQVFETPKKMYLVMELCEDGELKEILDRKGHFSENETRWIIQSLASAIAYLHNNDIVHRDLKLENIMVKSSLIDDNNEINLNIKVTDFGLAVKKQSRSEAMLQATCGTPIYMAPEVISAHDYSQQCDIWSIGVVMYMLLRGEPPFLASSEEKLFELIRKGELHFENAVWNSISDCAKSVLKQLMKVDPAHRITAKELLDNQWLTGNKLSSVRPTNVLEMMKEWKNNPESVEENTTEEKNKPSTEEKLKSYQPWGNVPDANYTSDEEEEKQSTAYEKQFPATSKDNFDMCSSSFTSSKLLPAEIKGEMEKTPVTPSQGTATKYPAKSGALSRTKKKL
Of the large screens only hits and unclear results are named; the others gave an inactive call. Only a selection was taken, and hits are over-represented in it overall.

COC(=O)C1=C(Nc2ccc(F)cc2F)CSC1	none (no result: STK33 kin inh)
CC1(C)CC[C@]2(C(=O)O[C@@H]3O[C@H](CO)[C@@H](O)[C@H](O)[C@H]3O)CC[C@]3(C)C(=CCC4[C@@]5(C)CC[C@H](O[C@@H]6O[C@H](CO)[C@@H](O)[C@H](O[C@@H]7O[C@H](CO)[C@@H](O)[C@H](O)[C@H]7O)[C@H]6O[C@@H]6O[C@H](CO)[C@H](O)[C@H](O)[C@H]6O)C(C)(C)C5CC[C@]43C)[C@@H]2C1 (some centres undefined)	none (no result: NOMO-1 viab, PD-1 reverse act)
COC(=O)Nc1ccc(S(=O)(=O)N(C)C)cc1	none (no result: STK33 kin inh)
COc1ccc(NC(=O)CC(C(=O)O)N(C)C)cc1 (centres undefined)	none
C[C@H]1CN([C@@H](C)CO)C(=O)c2cccc(NC(=O)Nc3ccc(F)cc3)c2O[C@@H]1CN(C)Cc1ccc(C(F)(F)F)cc1	none (no result: STK33 kin inh)
C[C@H]1CN([C@@H](C)CO)C(=O)Cc2cc(NC(=O)Nc3ccc(F)cc3)ccc2O[C@@H]1CN(C)Cc1ccc(-c2ccccc2)cc1	NOMO-1 viab 105.8
CCCCN1C(=O)C(O)(CC(=O)c2ccccn2)c2ccccc21 (centres undefined)	NOMO-1 viab 125.4
C[C@@H]1CN([C@H](C)CO)C(=O)c2cccc(NC(=O)c3ccc(-c4nccs4)cc3)c2O[C@H]1CN(C)CC1CCCCC1	NOMO-1 viab 87 (no result: PD-1 reverse act, STK33 kin inh)
C[C@H]1CN([C@@H](C)CO)C(=O)Cc2cc(NC(=O)NC3CCCCC3)ccc2O[C@H]1CN(C)S(=O)(=O)c1ccc(Cl)cc1	NOMO-1 viab 128
C/C=C(\C)C(=O)OC1C(OC(=O)/C=C(/C)CC(=O)O)C2(CO)C(O)CC3(C)C(=CCC4C5(C)CCC(OC6OC(C(=O)O)C(O)C(OC7OC(C)C(O)C(OC8OC(CO)C(O)C(O)C8O)C7O)C6O)C(C)(C)C5CCC43C)C2CC1(C)C (centres undefined)	NOMO-1 viab 122
COc1ccc(S(=O)(=O)Nc2ccc3c(c2)C(=O)N([C@H](C)CO)C[C@H](C)[C@H](CN(C)Cc2ccc(C(F)(F)F)cc2)OCCCC[C@@H](C)O3)cc1	NOMO-1 viab 105
O=S(=O)(CCSc1ccccc1)c1ccccc1	none (no result: STK33 kin inh)
C[C@H](CO)N1C[C@H](C)[C@H](CN(C)Cc2ccc(-c3ccccc3)cc2)Oc2ccc(NC(=O)Nc3ccc(C(F)(F)F)cc3)cc2C1=O	NOMO-1 viab 92.0
Cc1cc(C(=O)Nc2cccc3c2O[C@H](CN(C)Cc2ccc(C(=O)Nc4ccccc4N)cc2)[C@@H](C)CN([C@H](C)CO)C3=O)n(C)n1	none (no result: STK33 kin inh)
Cn1c(SCC(=O)N2CCc3ccccc32)nnc1-c1ccc(NC(=O)c2ccc(F)cc2)cc1	none (no result: PD-1 reverse act)
CSc1sc(C#N)c(C)c1C(=O)/C=C/N(C)C	none
CCOC(=O)Cn1c(C)c(Sc2ccccc2)c2ccccc21	none (no result: STK33 kin inh)
S=C(NC1CCCCC1)C(=S)NC1CCCCC1	none (no result: STK33 kin inh)
O=C(/C=C/Oc1ccc(Cl)cc1)c1ccc(Br)cc1	NOMO-1 viab 117 (no result: STK33 kin inh)
C[C@H]1CN([C@@H](C)CO)C(=O)Cc2cc(NC(=O)Nc3cccc4ccccc34)ccc2O[C@@H]1CN(C)Cc1ccc(Cl)c(Cl)c1	NOMO-1 viab 108 (no result: STK33 kin inh)
Cc1ccnc(SCC(=O)Nc2ccccc2C)n1	none
C=C(C(=O)O[C@H]1C/C(C)=C\CC/C(CO)=C\[C@H]2OC(=O)C(=C)[C@H]12)C(O)CO (some centres undefined)	none
C[C@@H]1CN([C@H](C)CO)C(=O)Cc2cc(NC(=O)Nc3ccc4c(c3)OCO4)ccc2O[C@@H]1CN(C)Cc1ccc(Cl)c(Cl)c1	NOMO-1 viab 108 (no result: STK33 kin inh)
O=C(CN1C(=O)c2ccc([N+](=O)[O-])cc2C1=O)Nc1ccccc1-c1ccccc1	none (no result: PD-1 reverse act)
Cc1nc(N=C(N)N)nc2ccccc12	NOMO-1 viab 88.7 (no result: STK33 kin inh)
C/C=C(/C)C(=O)O[C@H]1C[C@@](C)(O)C(=O)[C@@H](OC(=O)/C(C)=C\C)[C@@]2(C)CC[C@@](O)(C(C)C)[C@H]12	none
N#Cc1c(-c2ccccc2)cc2c(c1N)c(=O)oc1ccccc12	none
NC(=O)CN1C(=O)C(O)(CC(=O)c2cccnc2)c2ccccc21 (centres undefined)	none
COc1ccccc1Nc1nc(N)nc(CSc2nc3ccccc3s2)n1	none
N#Cc1cccc(NC(=O)CCCN2C(=O)c3ccccc3C2=O)c1	none
C=C1C2=C(O[C@H](/C(C)=C/C(C)CC(C)CC)[C@@H](O)[C@@H]2O)C(=O)N1OC (some centres undefined)	NOMO-1 viab 107.2
CC(C)CC(NC(=O)Nc1cccc2ccccc12)C(=O)O (centres undefined)	none (no result: STK33 kin inh)
CC(=O)Nc1ccc(C(=O)CSc2nncn2C)cc1	none
C=CCN1C(=O)[C@]2(O[C@H](CCO)[C@@H]([Si](C)(C)c3ccc(OC)cc3)[C@@H]2C)c2cc(NC(C)=O)ccc21	none (no result: NOMO-1 viab, PD-1 reverse act)
Cc1cc(OCC(=O)Nc2ncn[nH]2)c(C)cc1Br	none (no result: PD-1 reverse act)
Cc1ccc(OC(=O)OCSc2nn[nH]n2)cc1	NOMO-1 viab 119
NC(=O)CSCC(=O)Nc1ccccc1F	none
CSc1nnc(-c2ccccc2)n1-c1ccccc1	none (no result: STK33 kin inh)
Cc1sc(NC(=O)COc2ccc(Cl)cc2Br)c(C(N)=O)c1C	none
CC#CCc1cc2ccccc2c(=O)o1	none
CC1=CC(=O)C2=C(C)CC[C@@H]3[C@H](OC(=O)[C@H]3C)[C@@H]12	none (no result: PD-1 reverse act)
Clc1ccccc1N=C/C=C1\NN=NC1c1ccc(Br)cc1 (centres undefined)	none (no result: STK33 kin inh)
N#Cc1ccc2nc(C(O)C(O)c3nc4ccc(C#N)cc4[nH]3)[nH]c2c1 (centres undefined)	none
COc1ccc(S(=O)(=O)Nc2cccc3c2O[C@H](CN(C)Cc2ccc(C(=O)Nc4ccccc4N)cc2)[C@@H](C)CN([C@@H](C)CO)C3=O)cc1	NOMO-1 viab 129 (no result: STK33 kin inh)
O=C(Nc1ccc(-c2nc3cc(NC(=O)C4CCCCC4)ccc3o2)cc1)C1CCCCC1	NOMO-1 viab 99.0 (no result: STK33 kin inh)
C[C@@H]1CN([C@@H](C)CO)C(=O)c2cccc(NC(=O)CCCCCC(=O)Nc3ccccc3N)c2O[C@@H]1CN(C)C(=O)Nc1ccc(C(F)(F)F)cc1	NOMO-1 viab 118 (no result: STK33 kin inh)
O=c1oc(Cl)c(Cl)c2ccccc12	NOMO-1 viab 119.2 (no result: PD-1 reverse act)
CCOC(=O)Cc1c(SC)c2ccccc2n1C	none (no result: STK33 kin inh)
CC(C)NC(=O)Nc1ccc2c(c1)CC(=O)N([C@H](C)CO)C[C@H](C)[C@H](CN(C)Cc1ccc(-c3ccccc3)cc1)O2	none
CC1CCN(S(=O)(=O)c2ccc(NC(=O)c3ccc(C(C)(C)C)cc3)cc2)CC1	NOMO-1 viab 114 (no result: STK33 kin inh)
